Screens (PubChem)
A selection: hits, their analogues and other compounds. The true share with any hit is near 3.1%.
PAX8 reporter: PAX8 transcriptional activity inhibition. 360,000 compounds, 1.2% hits. inhibition, % at 12.6 µM. AID 652154. RMG-I TPO-luciferase reporter, SteadyGlo, 24 h;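 active means mean replicate inhibition at least 60% with every replicate also reaching 60%; inconclusive means only one of the two criteria is met; inactive means mean below 60% and not all replicates reaching 60%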;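 further: luciferase light reporting Pax8 driven TPO promoter activity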
EWS-Fli block: blocks EWS/Fli oncoprotein-driven transcription | A673 NR0B1-luciferase reporter, viability-normalised | inhibition, % at 12.6 µM | 350,000 compounds, 0.67% hits | AID 651661;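 active means mean inhibition of at least 50% after viability correction, with every replicate also passing that limit; inconclusive means mean reaches 50% but only one of two replicates passes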;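 further: firefly luciferase signal divided by Alamar Blue viability fluorescence both relative to DMSO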
TROY signal inh: inhibitors of TROY-dependent NF-kB signaling; Q293 LMP1-TROYcd NF-kB luciferase reporter, 4 h; inhibition, % at 10 µM; 360,000 compounds, 0.98% hits;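 active means compounds whose plate-normalised and pattern-corrected inhibition of the luciferase reporter signal at the single screening dose is 50% or more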
TWEAK Fn14 block: inhibitors of TWEAK-Fn14 interaction signaling | TWEAK-stimulated Fn14 reporter cells, luciferase luminescence, 8 h | inhibition, % at 10 µM | 360,000 compounds, 2% hits; in the data active means inhibition above about 50%
LMP1 NFkB inh: inhibitors of Epstein-Barr LMP1-induced NF-kappaB reporter. LMP1-induced NF-kappaB luciferase reporter cells, luminescence. inhibition, % at 12.5 µM. 350,000 compounds, 0.69% hits; in the data active means inhibition above about 41%; inconclusive means no clear call, values can overlap the other calls
LGR2 inh: blocks bursicon-induced cAMP signaling via Drosophila LGR2. HEK293 LGR2, CRE-luciferase, bursicon-stimulated, 4 h. inhibition, % at 9.99 µM. 380,000 compounds, 0.35% hits. AID 720647;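 active means drop in luminescence signal, shown as inhibition above about 50% in the replicate tests, limit read from the data, passing the limit was not always enough; inconclusive means probably only some replicates passing the limit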;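 further: agonist challenge used bursicon conditioned medium at about half maximal strength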
Each line names hits and unclear results; the compound was inactive in the other large screens.

Cc1c(C(=O)Nc2ccncc2)sc2nc(-c3ccccc3)cn12	TWEAK Fn14 block 68
C[C@@H]1CN([C@@H](C)CO)C(=O)c2cc(NC(=O)c3ccncc3)ccc2O[C@@H](C)CCCCO[C@H]1CN(C)S(=O)(=O)c1ccc(F)cc1	none (no result: PAX8 reporter, TROY signal inh, TWEAK Fn14 block, LMP1 NFkB inh)
COc1cc2[nH]c(=O)n(CCCCCC(=O)N3CC=C(c4ccccc4)CC3)c(=O)c2cc1OC	TWEAK Fn14 block 59 (no result: EWS-Fli block, LGR2 inh)
Cc1oc2cc3c(C(=O)N4CCCCC4)c(C)oc3cc2c1C(=O)N1CCCCC1	TROY signal inh 59.5, TWEAK Fn14 block 73.7 (no result: PAX8 reporter, EWS-Fli block)
C[C@H]1CCCCO[C@H](CN(C)Cc2ccc(Cl)c(Cl)c2)[C@@H](C)CN([C@@H](C)CO)C(=O)c2cc(NC(=O)Nc3ccc(C(F)(F)F)cc3)ccc2O1	PAX8 reporter 78 (no result: TROY signal inh, TWEAK Fn14 block, LMP1 NFkB inh)
O=C(NCCc1ccccc1)c1nccc2ccccc12	none
COc1ccccc1-c1ccc2c(c1)O[C@@H](CN(C)Cc1ccc3c(c1)OCO3)[C@@H](C)CN([C@@H](C)CO)S2(=O)=O	PAX8 reporter 66 (no result: TROY signal inh, TWEAK Fn14 block, LMP1 NFkB inh)
Cc1csc2c(N3CCN(C(=O)Nc4ccc(Cl)c(Cl)c4)CC3)ncnc12	TROY signal inh 63
CC(=O)Nc1sc2c(c1-c1nc3ccccc3s1)CN(C(C)C)CC2	EWS-Fli block 54, LGR2 inh 102
C[C@@H]1CCCCO[C@H](CN(C)Cc2ccc(Cl)c(Cl)c2)[C@H](C)CN([C@@H](C)CO)C(=O)c2cc(NC(=O)Nc3ccc(C(F)(F)F)cc3)ccc2O1	PAX8 reporter 90 (no result: TROY signal inh, TWEAK Fn14 block, LMP1 NFkB inh)
C[C@@H]1CN([C@H](C)CO)C(=O)c2cc(Br)cnc2O[C@H]1CN(C)C(=O)Nc1ccccc1	none (no result: PAX8 reporter, TROY signal inh, TWEAK Fn14 block, LMP1 NFkB inh)
Cc1ccc2c(c1)C(=O)N1[C@H]3c4cc(Cl)ccc4OC[C@@H]3[C@H](c3ccccc3)[C@]1(C)C(=O)N2	EWS-Fli block 52
COc1ccccc1N1CCN(C(=O)Cn2nc(C(F)(F)F)c3c2CCC3)CC1	TWEAK Fn14 block 53 (no result: PAX8 reporter, EWS-Fli block, TROY signal inh, LGR2 inh)
CCCN(C)C[C@H]1Oc2cc(C#Cc3ccccc3)ccc2S(=O)(=O)N([C@H](C)CO)C[C@H]1C	none (no result: PAX8 reporter, TROY signal inh, TWEAK Fn14 block, LMP1 NFkB inh)
COc1cccc(NC(=O)N[C@H]2C=C[C@@H](CC(=O)N3CCCCC3)O[C@H]2CO)c1	none (no result: TROY signal inh, TWEAK Fn14 block, LMP1 NFkB inh)
O=C(c1ccco1)N1N=C(c2cccs2)CC1c1ccc(F)cc1 (stereo not drawn)	none (no result: PAX8 reporter, EWS-Fli block, LGR2 inh)
CCOc1ccc(C)cc1S(=O)(=O)n1cnc2ccccc21	EWS-Fli block 59
C=CCC[C@@H](Cc1ccc(F)cc1)C(=O)OC[C@@H](Cc1c[nH]c2ccccc12)NC(=O)[C@@H](CC=C)CC(=O)N[C@@H](CO)Cc1ccccc1	none
CCCNC(=O)c1ccc(S(=O)(=O)c2ccc(OC)cc2)c([N+](=O)[O-])c1	PAX8 reporter inconclusive, TWEAK Fn14 block 72
Cc1ccc(N2C(=O)CC(NNc3nc4ccccc4s3)C2=O)cc1 (stereo not drawn)	none (no result: EWS-Fli block)
Cc1ccc(S(=O)(=O)Nc2ccc3c(c2)C(=O)N([C@H](C)CO)C[C@@H](C)[C@H](CN(C)Cc2ccc(C(F)(F)F)cc2)OCCCC[C@H](C)O3)cc1	PAX8 reporter 116, EWS-Fli block 66 (no result: TROY signal inh, TWEAK Fn14 block, LMP1 NFkB inh)
CN(C)c1ccc(/C=N/Nc2cccc(C(=O)O)c2)cc1	LMP1 NFkB inh 61, LGR2 inh 87
Cc1ccc(C2Nc3ccccc3NC3=C2C(=O)OC(C)C3)cc1 (stereo not drawn)	TROY signal inh 64
Fc1cccc2sc(Nc3nc4cc5c(cc4s3)OCCO5)nc12	TROY signal inh 72, TWEAK Fn14 block 73 (no result: EWS-Fli block)
CC(C)(C)c1ccc(/C=N/Nc2cccc(C(=O)O)c2)cc1	LMP1 NFkB inh 72
COc1ccc(S(=O)(=O)N(C)C[C@H]2OCCCC[C@H](C)Oc3ccc(NS(=O)(=O)c4cccs4)cc3C(=O)N([C@@H](C)CO)C[C@H]2C)cc1	none (no result: TROY signal inh, TWEAK Fn14 block, LMP1 NFkB inh)
CNC(=S)N1N=C2c3ccccc3CCC2C1c1ccccc1Cl (stereo not drawn)	none
O=C(O)c1ccc(-n2nc(C(F)(F)F)c3c2CCCC3)cc1	none
COc1ccc(C(=O)NCCNc2ccccc2[N+](=O)[O-])cc1	none
CCc1ccc(NC(=O)COC(=O)C2(c3ccc(Cl)cc3)CCCC2)cc1	LMP1 NFkB inh 61 (no result: LGR2 inh)
C[C@@H]1CN([C@@H](C)CO)C(=O)c2cc(C#CC3CC3)cnc2O[C@H]1CN(C)C(=O)c1ccncc1	none (no result: PAX8 reporter, TROY signal inh, TWEAK Fn14 block, LMP1 NFkB inh)
CC(C)Oc1ccc(C(=O)Nc2nc3ccccc3[nH]2)cc1	PAX8 reporter 68, EWS-Fli block 81, TROY signal inh 82, TWEAK Fn14 block 98, LMP1 NFkB inh 70, LGR2 inh 94
O=C(CCS(=O)(=O)c1ccccc1)Nc1ccc(-c2nc3ccccc3s2)cc1	none
Cc1noc(C)c1S(=O)(=O)Nc1ccc2c(c1)C(=O)N([C@@H](C)CO)C[C@H](C)[C@@H](CN(C)Cc1ccc(C(=O)O)cc1)O2	none (no result: PAX8 reporter, TROY signal inh, TWEAK Fn14 block, LMP1 NFkB inh)
C[C@@H]1CN([C@@H](C)CO)C(=O)Cc2cc(NC(=O)C3CC3)ccc2O[C@H]1CN(C)Cc1ccc(C(=O)Nc2ccccc2N)cc1	none (no result: TROY signal inh, TWEAK Fn14 block, LMP1 NFkB inh)
COc1ccc(Cl)cc1C(=O)Nc1nc2ccccc2[nH]1	EWS-Fli block 72, TROY signal inh 71, TWEAK Fn14 block 95, LGR2 inh 79
COc1ccccc1-c1ccc2c(c1)O[C@H](CN(C)Cc1ccc3c(c1)OCO3)[C@H](C)CN([C@@H](C)CO)S2(=O)=O	PAX8 reporter 88 (no result: TROY signal inh, TWEAK Fn14 block, LMP1 NFkB inh)
COc1ccc(Cl)cc1S(=O)(=O)N(C)CC(=O)NCc1ccc2c(c1)OCO2	TWEAK Fn14 block 53
O=S(=O)(N[C@@H]1CCCN(Cc2cccc(OCCO)c2)C1)c1cc(Cl)ccc1Cl	none (no result: TROY signal inh, TWEAK Fn14 block, LMP1 NFkB inh, LGR2 inh)
C[C@@H]1CN([C@@H](C)CO)C(=O)Cc2cc(NC(=O)CCC(F)(F)F)ccc2O[C@H]1CN(C)Cc1ccc(Oc2ccccc2)cc1	PAX8 reporter 90 (no result: TROY signal inh, TWEAK Fn14 block, LMP1 NFkB inh)
CN(C)C(=O)c1ccc(-n2nc(C(F)(F)F)c3c2CCCC3)cc1	TWEAK Fn14 block 58.7 (no result: PAX8 reporter, EWS-Fli block, TROY signal inh)
O=C(Nc1cccc(NC(=O)c2ccc([N+](=O)[O-])o2)c1)c1ccco1	PAX8 reporter 92
C=CCn1c2ccccc2c(=O)c2cc(C#CC[C@@H](C)O)ccc21	none
CN(C)c1cc[n+](CC(=O)c2ccc(-c3ccccc3)cc2)cc1	PAX8 reporter 98
O=C(COc1ccccc1[N+](=O)[O-])Nc1ccc(N2CCN(C(=O)c3cccs3)CC2)cc1	TROY signal inh 76, TWEAK Fn14 block 72, LGR2 inh 75
CCOCCCn1c(SCc2nc3ccccc3s2)nc2ccccc2c1=O	TROY signal inh 52.5, TWEAK Fn14 block 73.3, LGR2 inh inconclusive
COc1cccc2sc3ccc(C#Cc4ccc(N)cc4)cc3c(=O)c12	none
CC1(C)CC(=O)C2=C(C1)NC1=C(C(=O)c3ccccc31)C2c1ccc(O)cc1 (stereo not drawn)	none (no result: EWS-Fli block)
Cc1ccc(S(=O)(=O)Nc2ccc3c(c2)C(=O)N([C@@H](C)CO)C[C@H](C)[C@@H](CN(C)S(=O)(=O)c2ccc(Cl)cc2)OCCCC[C@@H](C)O3)cc1	none (no result: TROY signal inh, TWEAK Fn14 block, LMP1 NFkB inh)
COc1ccc(NC(=O)Nc2ccc3c(c2)CC(=O)N([C@@H](C)CO)C[C@H](C)[C@@H](CN(C)Cc2ccc(Oc4ccccc4)cc2)O3)cc1	none (no result: TROY signal inh, TWEAK Fn14 block, LMP1 NFkB inh)
C[C@H](CO)N1C[C@H](C)[C@@H](CN(C)S(=O)(=O)c2ccc(F)cc2)OCCCC[C@H](C)Oc2ccc(NS(=O)(=O)c3ccc(Cl)cc3)cc2C1=O	PAX8 reporter 90 (no result: TROY signal inh, TWEAK Fn14 block, LMP1 NFkB inh)
COc1cccc(C#Cc2ccc([C@H]3[C@@H](C#N)N(C(=O)c4ccccn4)[C@@H]3CO)cc2)c1	PAX8 reporter 76 (no result: TROY signal inh, TWEAK Fn14 block, LMP1 NFkB inh)
COc1cccc(CNCc2ccc(OC)cc2OC)c1	none
